These results are taken from PubChem BioAssay AID624351 (Southern Research Specialized Biocontainment Screening …, 2012).

Out of some 2,400 compounds screened, about 1,400 (58%) were called active. So high a share suggests a set chosen from earlier hits. This is one part of the list. A number with no mark means an inactive call.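 The calls were made as follows: active = inhibition of 30% or more at any tested dose; inconclusive = primary hits over the limit that were never retested; inactive = the rest.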

The test in a line: coupled detection enzyme interference, dose response, artefact control for MgcRacGAP inhibitor project, biochemical, coupled enzyme counter-screen (AID 624351).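 Also: signal is the ADP detection kit reading of free GDP without any GAP enzyme.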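 As to inhibition: 0% = median positive control wells and 100% = median negative control wells.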 Particulars: ADP Hunter coupled enzyme counter-screen, fluorescence, no MgcRacGAP; series mostly up to 80 µM; inhibition: at the top concentration. A general note: Counterscreens check selectivity or assay interference.
As for `CC(=O)N1CCN(c2ccc(NCc3ccc(C(C)C)cc3)cc2)CC1`, the half-inhibitory concentration (IC50) was 8.85 µM (active). Take `Nc1ccc(Nc2nc(-c3cc4ccccc4oc3=O)cs2)cc1`: the “inhibition” value is 24.4%. For `Cc1c(O)ccc2c3c(c(=O)oc12)CCCC3`, the IC50 was 23.7 µM (active).

For `COc1ccccc1CN1CCN(Cc2cc(OC)c(OC)cc2OC)CC1`, the “inhibition” value is 22.1%.

Take `Cc1ccccc1N1C(S)=C(C#N)C(=O)NC12CCCCC2`: the “inhibition” value is 4.18%. Take `CN(C)c1ccc2c(c1)C(=NO)c1ccccc1-2`: the IC50 was 42.8 µM (active). For the molecule `COc1ccc(NC(=O)c2cc3ccc(O)cc3o/c2=N\O)cc1`, the IC50 was 57.4 µM (active). Same read-out and setting: with `O=c1oc2ccccc2cc1-c1csc(Nc2ccc(O)cc2)n1` the figure was 58 µM (active); with `O=C(N/N=C/c1ccc(N2CCOCC2)s1)c1ccc(O)cc1`, 25.2 µM (active). Regarding `CC1=NOC(=O)/C1=C\c1ccc(-c2ccc(Cl)c(C(=O)O)c2)o1`, the “inhibition” value was 1.02%.

In the case of `O=C(c1cccc(Cl)c1)N1CCN(Cc2ccncc2)CC1`, the “inhibition” value was 23.4%.

As to `O=C1C2C3C=CC(CC3)C2C(=O)N1/N=C/c1ccc(O)c(O)c1` (centres undefined), the IC50 was 64.1 µM (active). Consider `O=C(CNCc1ccccn1)N1CCc2ccccc2C1`, for which the “inhibition” value is 14.9%. Same read-out and setting: with `CCOc1ccc(C2NC(=O)C(C#N)=C(S)N2c2ccc(OC)cc2)cc1OC` (centres undefined) the figure was 2.78%. Turning to `CCOc1cc(/C=C(\C#N)C(=O)NCc2cccnc2)ccc1O`, the IC50 was 45.3 µM (active).

Turning to `Cc1ccc(OCCCCNC(C)(C)C)c([N+](=O)[O-])c1`, the “inhibition” value is 20.2%. On the same count and under the same terms, under `Cc1ccc(NC(=O)CN(C)C2CCCCC2)cc1Cl` stands 12.6%. On the same count and under the same terms, with `COc1ccc(CN2CCN(Cc3ccc(Br)cc3)CC2)c(OC)c1OC` the figure was 25.7%. On to `CCOc1cc(CNc2ccc3[nH]c(=O)[nH]c3c2)ccc1OCC(=O)NC(C)(C)C`, for which the IC50 is 67.7 µM (active). On to `Nc1ccc2nc(-c3ccccc3)[nH]c2c1`, for which the IC50 is 31.9 µM (active).

With `Cc1nc(N)sc1-c1ccccc1`, the 50% inhibitory concentration (IC50) was 80.8 µM (active). As to `Cc1cc(NCCCCCCCNc2cc(C)nc3cc([N+](=O)[O-])ccc23)c2ccc([N+](=O)[O-])cc2n1`, the “inhibition” value is 20.3%. Still for that read-out and setting: with `Cc1ccc(NC(=O)CNCCCN2CCOCC2)cc1S(=O)(=O)N1CCCCC1` the figure was 21%. For `CNC(=S)N/N=C/c1ccc(N2CCOCC2)s1`, the “inhibition” value is -3.84%.

Turning to `Cc1ccc2c(c1)C(C)CC(C)(C)N2C(=O)CN1CCN(C)CC1` (centres undefined), the “inhibition” value is 25%.

As for `CCN(CC)c1ccc(/C=N/N2CCN(Cc3ccccc3)CC2)cc1`, the IC50 is 75.1 µM (active). In the case of `COc1ccc(CCNc2nc(=S)[nH]c3cc(OC)c(OC)cc23)cc1OC`, the “inhibition” value is 28.5%.

As for `COc1cc(/C=N/NC(=O)c2cn(-c3cccc(C)n3)cn2)ccc1O`, the IC50 was 37.3 µM (active). As to `CSc1ccc(CN2CCC(C(=O)NCc3ccc(C)cc3)CC2)cc1`, the “inhibition” value was 21.7%. With `S=c1[nH]nc(-c2cccnc2)n1/N=C/c1cccs1`, the IC50 is 42.7 µM (active). The same measure, in the same setting: with `COc1cc(/C=C(\C#N)c2nc3ccccc3[nH]2)ccc1O` the figure was 14.8 µM (active); with `O=C1SC(c2ccccc2)=C/C1=C\N1CCCCC1`, 51 µM (active); with `O=S1(=O)N=C(Nc2ccc(O)cc2)c2ccccc21`, 29.2 µM (active).

Regarding `CC[N+](CC)(CC)CCCCOc1ccc2c(c1)C(=O)c1cc(OCCCC[N+](CC)(CC)CC)ccc1-2`, the “inhibition” value is 8.56%.

Turning to `CCc1cc(/C(Cc2ccccn2)=N\O)c(O)cc1O`, the IC50 is 32.1 µM (active). The same measure, in the same setting: under `COc1cc(/C=N/NC(=O)c2ccc3c(c2)OCO3)ccc1O` stands 31.9 µM (active); under `O=C1CSC(=Nc2ccc(O)cc2)N1c1ccc(O)cc1`, 56.7 µM (active). With `O=C(CNCC1CCCO1)Nc1ccc(N2CCCCCC2)cc1` (centres undefined), the “inhibition” value was 29.8%. Regarding `Cc1c(C(=O)N/N=C/c2ccc(O)cc2)sc(=S)n1C`, the “inhibition” value was 19.2%. The same measure, in the same setting: with `O=C(CNc1ccc(Oc2ccccc2)cc1)N1CCOCC1` the figure was 17.7%; with `COc1ccc(CN2CCN(Cc3c[nH]c4ccccc34)CC2)c(OC)c1`, 21.2%. As for `CC(C)N=c1scc(-c2ccco2)n1/N=C/c1ccc(O)c(O)c1`, the IC50 is 63.8 µM (active). As to `O=C1c2ccccc2C(=O)N1/N=C/c1ccc(O)c(O)c1`, the IC50 is 33.2 µM (active).

`COc1cc(/C=C/C(=O)OCC(=O)Nc2cc(S(=O)(=O)N3CCCCC3)ccc2C)ccc1O`: the IC50 was 60.2 µM (active). As to `COc1cc2c(cc1NCc1ccc3c(c1)OCO3)oc1ccccc12`, the “inhibition” value was 13.4%. As for `CCOc1ccccc1NC(=O)C(NCC1(N2CCCCC2)CCCCC1)c1ccccc1` (centres undefined), the “inhibition” value was 17%. Same read-out and setting: with `O=C1/C(=C\c2ccc([N+](=O)[O-])cc2)CS(=O)(=O)C/C1=C/c1ccc([N+](=O)[O-])cc1` the figure was 6.84%; with `COc1cc(C=c2c3ccccc3n3c2cc(-c2ccccc2)[n+]3C)cc(OC)c1OC`, 2.94%. `N#CCCN(CCC#N)c1nncs1`: the “inhibition” value was 3.07%. Still for that read-out and setting: with `COc1cc(/C=N/Nc2ncc(C(F)(F)F)cc2Cl)cc(OC)c1O` the figure was 28.1%; with `O=C1C=CC(=O)c2c(O)c(N3CCN(CCO)CC3)c(Cl)c(O)c21`, 5.58%. Same read-out and setting: under `Cc1ccc(C2=NN=C(NC(=O)CSc3nncn3C)SC2)cc1` stands 8.11%. Regarding `CN(CC(=O)NCc1ccncc1)S(=O)(=O)c1ccc(Cl)cc1`, the “inhibition” value is 0.47%. Still for that read-out and setting: under `COc1cc(-c2nc3ccccn3c2NCC2CCCO2)ccc1O` (centres undefined) stands 24.2%. `O=C(Cc1coc2cc(O)ccc12)NNC(=O)c1cccs1`: the IC50 was 33.8 µM (active). On the same count and under the same terms, with `CC1CCC/C(=C\c2ccc(O)cc2)C1=O` (centres undefined) the figure was 22.3 µM (active). For `Cc1cc(Br)cc(C=Nc2ccc(N3CCOCC3)cc2)c1O`, the IC50 was 14.7 µM (active).

Turning to `COc1cc(/C=C/C(=O)OCC(=O)N(CC(C)C)c2c(N)n(Cc3ccccc3)c(=O)[nH]c2=O)ccc1O`, the IC50 was 61.2 µM (active). The same measure, in the same setting: under `Oc1ccc(/C=N/Nc2ncnc3c2ncn3Cc2ccccc2)cc1O` stands 40.7 µM (active); under `Oc1ccc(-c2csc(-c3cccnc3)n2)c(O)c1`, 43.4 µM (active); under `Oc1ccc(/C=C/c2ccc3ccccc3n2)cc1`, 30.7 µM (active).

Turning to `COc1cc(/C=N/NC(=O)CNC(=O)c2ccco2)ccc1O`, the IC50 is 36.8 µM (active). In the case of `CCOc1cc(/C=C2/NC(=O)N(Cc3ccccc3F)C2=O)ccc1O`, the IC50 was 50 µM (active).

For the molecule `COc1cccc2cc(C(=O)Oc3ccc(NC(C)=O)cc3)c(=O)oc12`, the “inhibition” value is 29.4%. The same measure, in the same setting: with `Nc1nc(N)c2[nH]c(=S)[nH]c2n1` the figure was 29.5%. Same read-out and setting: with `CCN(CC)c1ccc(C(=C2C=CC(=[N+](CC)CC)C=C2)c2ccccc2)cc1` the figure was 4.2%. On to `CCOC(=O)/C(C#N)=C1\C(=O)N(Cc2ccccc2)c2ccccc21`, for which the “inhibition” value was 4.02%. On the same count and under the same terms, under `O=C(Cn1sc2ccccc2c1=O)Nc1ccc(F)cc1` stands 6.79%; under `Cc1c(Cl)sn(-c2ccc(Cl)cc2)c1=O`, 9.28%. The same measure, in the same setting: with `CCOc1cc(-c2cc(-c3ccc(N)cc3)nc(N)c2C#N)ccc1O` the figure was 0.56%; with `CN1CCN(CCOCCOc2ccc(Br)cc2Cl)CC1`, 17.7%; with `COc1ccc(CN2CCCC(C(=O)N3CCCC3)C2)cc1` (centres undefined), 7.37%.

As to `COc1ccc(S(=O)(=O)N2CCC(N3CCN(Cc4ccccc4)CC3)CC2)cc1`, the “inhibition” value was 24.6%. Turning to `Cc1ccc(-c2ccc(/C=C3\C(=O)ON=C3c3ccccc3)o2)c([N+](=O)[O-])c1`, the “inhibition” value is 3.06%. Still for that read-out and setting: under `Brc1ccc(OCCCN2CCOCC2)cc1` stands 17.2%. As to `CN(c1ccccc1)c1ccc(/C=C/[N+](=O)[O-])cc1`, the “inhibition” value was 6.03%. With `Cc1ccc(-n2sc3ccccc3c2=O)cc1`, the “inhibition” value was 10.3%. As to `O=S(=O)(c1ccc(Cl)c(NC(=S)N/N=C/c2ccc(O)cc2)c1)N1CCOCC1`, the IC50 was 48.7 µM (active). Turning to `COc1cc(/C=N\NC(=O)CNC(=O)c2cccc([N+](=O)[O-])c2)ccc1O`, the IC50 was 18.4 µM (active). The same measure, in the same setting: with `CC(C)Oc1ccc(OCCn2c(=S)[nH]c3c(N)ncnc32)cc1` the figure was 76.4 µM (active). For the molecule `O=C(Cc1cccs1)N/N=C\c1ccc(O)cc1`, the IC50 is 42.6 µM (active).

On to `COc1ccc(-n2cnc(=S)[nH]c2=S)cc1`, for which the “inhibition” value is 1.48%. Still for that read-out and setting: under `CCCCCCCCCCCCCCCC[n+]1ccccc1` stands 4.98%.

As for `COc1cc(/C=C/C=C2/CC/C(=C/C=C/c3ccc(O)c(OC)c3)C2=O)ccc1O`, the “inhibition” value is -16.6%. Same read-out and setting: under `CN(C)c1ccc(-n2cccc2/C=C/[N+](=O)[O-])cc1` stands -0.44%. On to `O=C(c1cccc(F)c1)N1CCN(Cc2cccc(Br)c2)CC1`, for which the “inhibition” value was 15.5%.

As to `CN(C)CCNC(C(=O)Nc1cccc(C(F)(F)F)c1)c1ccccc1` (centres undefined), the “inhibition” value was 27.1%.

Take `CCOc1ccccc1/C=c1\sc2ncnn2c1=O`: the “inhibition” value was 1.49%. Consider `CC(=O)Nc1ccc(S(=O)(=O)Nc2ccc(Nc3ccccc3)cc2)cc1`, for which the IC50 was 80.7 µM (active). On the same count and under the same terms, with `C/C(=N/Nc1ccc(C(=O)O)cc1)c1ccc2c(c1)Nc1ccccc1S2` the figure was 51.3 µM (active); with `CCn1c(=O)c2c3c(sc2n2c(=S)[nH]nc12)CCC3`, 25 µM (active); with `Cc1cc(C)nc(SCC(=O)c2ccc(O)c(O)c2)n1`, 38 µM (active). In the case of `Oc1ccc(Cl)cc1N=Cc1sc2ccccc2c1Cl`, the IC50 was 21.4 µM (active). With `COc1cc(/C=N/N(C)c2ccccc2)cc(Cl)c1O`, the IC50 is 37.7 µM (active). On to `CC1CCN(CC(=O)Nc2ccc(S(=O)(=O)NC3CC3)cc2)CC1`, for which the “inhibition” value was 14.7%. In the case of `COc1ccc(NC(=S)NCC2CCN(c3ccc(OC)cc3)C2)cc1` (centres undefined), the IC50 was 52.5 µM (active). On to `CCc1ccc(CNc2ccc(N3CCN(C(C)=O)CC3)cc2)cc1`, for which the IC50 was 9.1 µM (active). `COc1cc(/C=C/C(=O)OCC(=O)Nc2c(C)n(C)n(-c3ccccc3)c2=O)ccc1O`: the IC50 was 53.6 µM (active). For the molecule `Cc1cc(-c2n[nH]c(=S)n2/N=C/c2cccs2)n[nH]1`, the IC50 was 78.7 µM (active).

Regarding `N#Cc1ccccc1OCCCN1CCC(Cc2ccccc2)CC1`, the “inhibition” value is 15.2%. Same read-out and setting: under `CCOc1ccc(C2NC(=O)C(C#N)=C(S)N2c2ccc(C)cc2)cc1OC` (centres undefined) stands 3.45%; under `COc1ccc(-n2sc3ccc(F)cc3c2=O)cc1`, 22.9%; under `CCC(c1nnnn1Cc1ccccc1)N1CCN(c2ccc(OC)cc2)CC1` (centres undefined), 21.9%. For `CN1CCN(/N=C/c2nc(-c3ccc(Cl)cc3)n3ccccc23)CC1`, the IC50 is 41.9 µM (active).

On to `O=C(NC(=S)Nc1ccc(O)cc1)C1CCCC1`, for which the IC50 is 31.8 µM (active). Still for that read-out and setting: under `N#Cc1ccccc1S(=O)(=O)N1CCN(C(=O)Cc2coc3cc(O)ccc23)CC1` stands 33.6 µM (active). As to `COc1ccc(/C=N/n2c(-c3n[nH]c4c3CCC4)n[nH]c2=S)c(OC)c1OC`, the IC50 was 65.7 µM (active).

In the case of `CCOc1cc(CNc2ccc(N3CCCCC3)cc2)cc(Br)c1OCC(=O)NC(C)(C)C`, the IC50 is 20.4 µM (active). With `CC(Oc1ccc(Cl)cc1Cl)C(=O)Nc1ccc(O)cc1` (centres undefined), the IC50 is 46.9 µM (active).

The IC50 is the point on the concentration scale where inhibition reaches its midpoint. In general, inhibition refers to the relative decrease from the control value, in per cent.
